Bioassay records deposited in PubChem BioAssay by The Scripps Research Institute Molecular Screening Center.
Rows were chosen to be rich in hits. Some 4.1% of all compounds tested hit in one or more screens of this group.
DAX1 inh-1 = DAX1 (NR0B1) inhibition, primary screen | HEK293T StAR-luciferase reporter, SF-1/DAX-1 repression relief | inhibition, % at 6.8 µM | 1.1% of 370,000 active | AID 652010;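 active = inhibition above the mean over all tested compounds plus 3 SD, cut at about 3.6% in these data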;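 note: 0% = DAX-1 cells with DMSO and 100% = cells lacking DAX-1 with DMSO; higher inhibition means more luminescence from relief of DAX-1 repression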
DAX1 inh-2 = inhibitors of human orphan nuclear receptor DAX1 (NR0B1) | P51843 | HEK293 Gal4-DAX1 luciferase reporter, luminescence | inhibition, % at 6.75 µM | 0.99% of 340,000 active;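 active = inhibition above the mean over all tested compounds plus 3 SD, cut at about 4.2% in these data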;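 note: 0% = DAX1-transfected cells with DMSO and 100% = empty-vector control cells with DMSO; inhibition shows as a rise in luminescence from relieved DAX1 repression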
Target sequence (P51843 207-470 limits assumed): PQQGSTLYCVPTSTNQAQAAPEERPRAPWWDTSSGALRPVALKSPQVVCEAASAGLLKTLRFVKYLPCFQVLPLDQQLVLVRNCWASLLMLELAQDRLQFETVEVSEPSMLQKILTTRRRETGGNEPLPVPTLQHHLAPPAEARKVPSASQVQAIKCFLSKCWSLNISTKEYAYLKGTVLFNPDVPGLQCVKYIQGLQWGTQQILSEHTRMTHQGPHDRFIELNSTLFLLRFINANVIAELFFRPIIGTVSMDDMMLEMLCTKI
hcDAF-12 act = activators of H. contortus DAF-12 nuclear receptor; 1.4% of 370,000 active; activation, % at 6.8 µM; HEK293 hcDAF-12 lit1-tk-luc reporter, luminescence; 0% DMSO, 100% Δ7-dafachronic acid; AID 652067;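 active = activation above the mean of all tested compounds plus 3 SD, cut at about 5.5% in these data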;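 note: 100% = response to 3 µM Δ7-dafachronic acid high control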
ssDAF-12 act = activators of S. stercoralis DAF-12 nuclear receptor; 1% of 370,000 active; HEK293 ssDAF-12/GRIP1 lit1-tk-luc reporter, luminescence; % of 3 µM dafachronic acid response; activation, % at 6.8 µM;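 active = activation above the mean over all tested compounds plus 3 SD, cut at about 0.9% in these data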;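 note: 0% = DMSO-only wells and 100% = 3 µM delta7-dafachronic acid wells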
hgDAF12 agonist = agonists of H. glycines DAF-12 nuclear receptor. HEK293 GAL4-hgDAF12 UAS-luciferase reporter, agonist luminescence; normalized to butyrate control. activation, % at 6.8 µM. 1.8% of 370,000 active. AID 687014;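 active = activation above a cutoff set at the mean of all screened compounds plus 3 SD, cut at about 10% in these data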;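 note: 0% = DMSO wells and 100% = sodium butyrate wells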
* = called active by the depositor; nt = no result given.

SMILES	DAX1 inh-1	DAX1 inh-2	hcDAF-12 act	ssDAF-12 act	hgDAF12 agonist
COc1cc(C(C)=O)ccc1OCc1cc(C(=O)N(C)CCC2CCCCO2)no1 (stereo unspecified)	1	2	4	1.1*	10
Cc1nc2c3ccccc3n(CC#N)c(=O)n2n1	1	0	6.1*	0	8
Cc1noc(C)c1S(=O)(=O)N1CCCc2nc(-c3ccc(Br)cc3)ccc21	-1	nt	-1	-1	2
CC1S/C(=N/N=C2CCC(C(C)(C)C)CC2)NC1=O (stereo unspecified)	2	3	2	0	12*
COC(=O)C1=C(C)N(Cc2ccccc2C(F)(F)F)C(=NCc2cc(OC)c(OC)c(OC)c2)NC1c1ccccc1C(F)(F)F (stereo unspecified)	0	nt	0	-1	-2
COc1ccc(NC(=O)CN(C)C(=O)c2ccccc2Sc2ncnc3sc(C)c(C)c23)cc1	1	0	1	0	3
[O-]c1n[n+](-c2ccc(Cl)cc2Cl)cc2ccccc12	0	4.4*	-1	-1	-1
Cc1ccc(C)c(Nc2nc(N)c3ccccc3n2)c1	2	4.5*	4	0	12*
O=C(c1cc([N+](=O)[O-])cc([N+](=O)[O-])c1)N1CCCc2ccccc21	0	0	-1	-1	-3
O=C(CSc1ccc(-c2ccccn2)nn1)c1ccccc1	0	4.6*	2	-1	9
CC(C)Oc1ccc(CCc2n[nH]c(=S)n2-c2ccccc2)cc1	-1	4.3*	-2	0	1
O=C(c1ccc(F)cc1)N1CCN2C(=O)c3ccccc3C12c1ccccc1 (stereo unspecified)	0	1	-1	-1	-3
O=C(CCc1ccccc1)Nc1ccc2c(c1)OCCO2	2	2	3	0	12*
C/C(=N\Nc1nccnc1Cl)c1ccc(O)c(C)c1	2	-1	4	0	12*
Cn1c(=O)c2c(ncn2CC(=O)OCC(=O)Nc2cccc(Cl)c2)n(C)c1=O	1	1	1	-1	2
Nc1ccc2nc(N)sc2c1	1	3	0	-1	6
CS(=O)(=O)Nc1ccc(C(=O)NCCSc2ccc(Cl)cc2)cc1	0	-1	0	-1	2
COc1ccc(N2C(=O)C(CC(N)=O)N(NC(=O)CCc3ccccc3)C2=O)cc1 (stereo unspecified)	0	5.9*	1	-1	-1
COc1ccc(S[C@]2(C(=O)NCC(C)C)CC(=O)N[C@@H]2c2ccc(OC)cc2)cc1	0	nt	0	-1	0
CCOc1ccc(NC(=O)C(Cc2ccccc2)N2C(=O)c3cccc4cccc(c34)C2=O)cc1 (stereo unspecified)	0	nt	6.0*	1	-2
CCOC(=O)C1=CC[C@H]2c3c(c4ccccc4n3C)C(=O)C1N2C	0	5.1*	1	-1	-1
CCOc1cc(/C=C2/SC(=S)N(Cc3ccccc3)C2=O)ccc1O	0	-1	6.4*	0	9
COc1cc(O)sc1C=Nc1ccc(Cl)cc1Cl	1	2	0	1.1*	-1
CN(/N=C/c1cccnc1)c1cnn(-c2ccc(F)c(Cl)c2)c(=O)c1Cl	0	1	0	-1	0
Cc1cc(NS(C)(=O)=O)c(=O)n(Cc2c(F)cccc2Cl)c1	0	0	-1	-1	1
SMILES	DAX1 inh-1	DAX1 inh-2	hcDAF-12 act	ssDAF-12 act	hgDAF12 agonist
CN(c1ccc(OCC(=O)NCCc2ccccc2)cc1)S(=O)(=O)c1ccc(Cl)cc1	4.2*	0	3	0	3
COC(=O)c1nnn(CC(=O)NC(=O)Nc2cccc(Cl)c2C)c1C(=O)OC	0	0	0	-1	2
CCC1NC(=O)c2cccnc2-n2c1nc1cc(OC)c(OC)cc1c2=O (stereo unspecified)	2	1	0	-1	2
Brc1ccc(-c2noc(CCc3ccccc3)n2)o1	2	2	6.1*	0	7
COc1nc(OC)nc(N2CCC(C(=O)NCc3ccccc3OC)CC2)n1	0	nt	-2	0	4
CC(=O)Nc1ccc(C(/C=C/c2ccccc2)Cc2ccccc2)cc1 (stereo unspecified)	-1	nt	-2	-1	3
CC(C)=CC(=O)Nc1nnc(-c2ccccc2C)s1	2	5.2*	0	-1	6
CCN1CCN(CC(=O)N/N=C/c2ccc(F)cc2F)CC1	0	-1	0	1.1*	1
CN1CCN(S(=O)(=O)c2ccc(NC(=S)NC(=O)C3CCCCC3)cc2)CC1	-1	0	0	-1	3
Cc1cccc(N2CCN(C(=O)CN3C(=O)C4CC=CCC4C3=O)CC2)c1C (stereo unspecified)	2	1	2	0	11*
COC(=O)c1cccc(C(=O)N2CCCC(Nc3ccc(C)c(C)c3)C2)c1 (stereo unspecified)	0	0	-2	-1	0
CC(C)N1C(=O)CN(C2CCCCCC2)C(=O)C1c1ccccc1F (stereo unspecified)	1	3	1	-1	11*
OCCNc1nc(Nc2ccc(O)cc2)nc2ccccc12	1	5.8*	0	-1	1
COc1ccc(OCc2cc(C(=O)NC(C)c3nc(C)cs3)no2)c(Cl)c1 (stereo unspecified)	1	2	4	0	12*
Cc1ccc(Cl)cc1NC(=O)[C@@H]1CCC(=O)N1C1OC(=O)c2ccccc21 (stereo partly specified)	-1	3	-1	-1	-1
CC1CCN(C(=O)CSc2nc3ccccc3s2)CC1	2	4.6*	6.5*	0	12*
COC(=O)c1c(-c2ccc(F)cc2)csc1NC(=O)C1CCCO1 (stereo unspecified)	3	-1	-1	-2	12*
CC(C)c1ccc(/C=C/C(=O)N2CCCCCC2)cc1	0	-2	-3	-2	-3
O=C(OCc1cn(Cc2ccc(F)cc2F)nn1)N1CCCC1	0	nt	-1	-1	-2
COc1ccc(O)c(C(=O)CC(=O)c2ccc(F)cc2)c1	1	-4	8.1*	1.0*	15*
CC(C(=O)Nc1ccccn1)c1ccccc1 (stereo unspecified)	0	0	1	0.9*	0
CCn1c(SCC(=O)N2CCCCC2)nc2c([nH]c3ccccc32)c1=O	1	2	2	0	4
COc1ccc(-c2csc(C)n2)cc1OC	0	0	-1	-1	0
O=C(O)c1cc(=O)[nH]c2ccccc12	0	2	1	-1	0
CCOC(=O)CSc1nc2cc(C)ccc2cc1C#N	3	2	2	0	11*
O=C(Nc1ccncc1)c1cccc(S(=O)(=O)N2CCc3ccccc32)c1	-7	-4	-4	-2	-6
O=[N+]([O-])c1ccc(C(O)CSC(=S)N2CCCCC2)cc1 (stereo unspecified)	0	5.4*	1	0	7
CC(C)[C@H](NC(=O)Cc1ccccc1)C(=O)OCc1cc(=O)n2c(n1)sc1ccccc12	0	0	3	1.1*	4
C[C@@H]1CN([C@H](C)CO)C(=O)CCCn2nncc2CO[C@H]1CN(C)C(=O)c1ccccc1	0	0	0	-1	13*
CCc1nnc(NS(=O)(=O)c2ccc(NC(=O)c3cccc(OC)c3)cc2)s1	0	1	-1	-1	3
